Results published in PubChem BioAssay AID1159580 (chemical genetic matrix, 2015).
Several values for one entry are separate records, joined by “and”; a condition that tells them apart may be missing. Equal values may be shown once. Out of some 5,500 compounds screened, about 2,000 (36%) were called active. Another 18% or so got no clear call; they are omitted. Rule as the data show it: active = normalized growth mostly below about 0.91 (no sharp cut-off); inconclusive = no clear call, values can overlap the other calls; inactive = mostly above about 0.92. The list shows a part of the results.

Test: chemical genetic growth profiling, strain panel (AID 1159580);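 also: tested at 20 µM; growth read once vehicle control cultures reached saturation at 30 °C; 1 = growth at the plate median or of vehicle wells; lower values mean less growth of the strain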
Conditions: S. cerevisiae deletion strains, growth OD

Measured: normalized growth

C[N+](C)(C)CC(O)CC(=O)O (stereo unspecified)
inactive: locus YAL013W, strain DEP1, hits give low values 1.02 | locus YAL021C, strain ccr4, hits give low values 1.01 | locus YAL026C, strain drs2, hits give low values 0.982 | locus YAL030W, strain snc1, hits give low values 0.982 | locus YBL061C, strain skt5, hits give low values 0.977 | locus YBR009C, strain hhf1, hits give low values 1 | locus YBR021W, strain FUR4, hits give low values 0.992 | locus YBR023C, strain chs3, hits give low values 0.985 | locus YBR171W, strain sec66, hits give low values 0.981 | locus YBR229C, strain ROT2, hits give low values 1 | locus YBR231C, strain swc5, hits give low values 0.974 | locus YBR279W, strain paf1, hits give low values 0.998 | locus YCL011C, strain gbp2, hits give low values 0.978 | locus YCL016C, strain dcc1, hits give low values 0.96 | locus YCL029C, strain bik1, hits give low values 1 | locus YCL069W, strain vba3, hits give low values 0.981 | locus YCR088W, strain abp1, hits give low values 0.986 | locus YDL005C, strain med2, hits give low values 0.98 | locus YDL035C, strain GPR1, hits give low values 1.02 | locus YDL040C, strain nat1, hits give low values 0.982 | locus YDL074C, strain BRE1, hits give low values 1.01 | locus YDL101C, strain DUN1, hits give low values 1 | locus YDL134C, strain PPH21, hits give low values 1.01 | locus YDL185W, strain tfp1, hits give low values 0.996 | locus YDL192W, strain arf1, hits give low values 0.997 | locus YDR001C, strain nth1, hits give low values 0.975 | locus YDR069C, strain doa4, hits give low values 1.01 | locus YDR101C, strain arx1, hits give low values 0.983 | locus YDR137W, strain rgp1, hits give low values 0.972 | locus YDR150W, strain NUM1, hits give low values 1.01 | locus YDR159W, strain sac3, hits give low values 1.02 | locus YDR162C, strain NBP2, hits give low values 1 | locus YDR195W, strain ref2 0.96 | locus YDR297W, strain sur2, hits give low values 0.998 | locus YDR318W, strain mcm21, hits give low values 0.999 | locus YDR334W, strain swr1, hits give low values 0.969 | locus YDR335W, strain msn5, hits give low values 0.971 | locus YDR388W, hits give low values 1.01 | locus YDR392W, strain spt3, hits give low values 0.973 | locus YDR502C, strain sam2, hits give low values 1.02 | locus YEL003W, strain gim4, hits give low values 0.986 | locus YEL037C, strain rad23, hits give low values 0.969 | locus YEL061C, strain CIN8 (second series), hits give low values 0.981 | locus YEL061C, strain CIN8, hits give low values 1 | locus YER015W, strain faa2, hits give low values 0.977 | locus YER016W, strain bim1, hits give low values 0.965 | locus YER110C, hits give low values 0.991 | locus YER111C, strain swi4, hits give low values 0.96 | locus YER155C, strain BEM2 (second series), hits give low values 0.965 | locus YER155C, strain BEM2, hits give low values 0.995 | locus YER167W, strain BCK2, hits give low values 0.995 | locus YFR010W, strain ubp6, hits give low values 1 | locus YGL078C, strain dbp3, hits give low values 1 | locus YGL086W, strain mad1, hits give low values 0.998 | locus YGL167C, strain pmr1, hits give low values 0.98 | locus YGL173C, strain kem1, hits give low values 0.968 | locus YGL227W, strain vid30, hits give low values 0.985 | locus YGL240W, strain doc1, hits give low values 0.998 | locus YGL248W, strain PDE1, hits give low values 1 | locus YGL253W, strain hxk2, hits give low values 0.957 | locus YGR078C, strain PAC10, hits give low values 1 | locus YGR135W, strain pre9, hits give low values 0.994 | locus YGR229C, strain SMI1, hits give low values 1.02 | locus YGR252W, strain gcn5, hits give low values 1 | locus YHR013C, strain ard1, hits give low values 0.95 | locus YHR027C, strain rpn1, hits give low values 0.984 | locus YHR030C, strain SLT2, hits give low values 1 and 0.979 | locus YHR079C, strain IRE1 (second series), hits give low values 0.999 | locus YHR079C, strain IRE1, hits give low values 0.976 | locus YHR094C, strain hxt1, hits give low values 0.996 | locus YHR129C, strain ARP1, hits give low values 0.999 | locus YHR142W, strain chs7, hits give low values 0.968 | locus YHR200W, strain rpn10, hits give low values 1 | locus YIL066C, strain RNR3, hits give low values 1.02 | locus YIL073C, strain SPO22, hits give low values 1.04 | locus YIL125W, strain kgd1, hits give low values 1 | locus YIR030C, strain dcg1, hits give low values 0.998 | locus YJL092W, strain hpr5, hits give low values 0.984 | locus YJL095W, strain BCK1 (second series), hits give low values 0.974 | locus YJL095W, strain BCK1, hits give low values 1 and 0.989 | locus YJL115W, strain asf1, hits give low values 0.977 | locus YJL129C, strain trk1, hits give low values 0.983 | locus YJL134W, strain LCB3, hits give low values 1 | locus YJL154C, strain vps35, hits give low values 0.975 | locus YJL164C, strain tpk1, hits give low values 0.989 | locus YJL166W, strain qcr8, hits give low values 1.02 | locus YJL168C, strain set2, hits give low values 0.997 | locus YJL187C, strain SWE1 (second series), hits give low values 1.01 | locus YJR043C, strain POL32, hits give low values 1 | locus YJR066W, strain TOR1, hits give low values 0.929 | locus YJR075W, strain HOC1, hits give low values 1.01
